Several values for one entry are separate records, joined by “and”; a condition that tells them apart may be missing. Equal entries are not always repeated. Inconclusive results are not listed. Activity calls are given as the source filed them. Unless noted, calls follow the shape of the dose curve; as a rule, active = well fitted curve in the direction sought with a large enough effect; inconclusive = small, poorly fitted or top-dose-only effect, or another doubt; inactive = no such curve, though single readings can be large; an effect the other way counts as inactive or inconclusive.
Columns and labels:
[1] = molecular target: Cytochrome P450 2C9 (Homo sapiens) (UniProt P11712); experiment: Cytochrome P450 family 2 subfamily C member 9 (CYP2C9) small molecule antagonists: luciferase biochemical (cell-free) qHTS assay (AID 1645842; active = well fitted curve in the direction sought with a large enough effect in the repeat runs; an effect the other way counts as inactive or inconclusive; also: nearly all actives have a fitted effect of over 55% in size)
In short: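 Luminescence, after 20 min with luciferin detection reagent, reflected CYP2C9 turnover during a 1 h NADPH-driven reaction at 37C. Enzyme-substrate mix contained 0.4% bovine serum albumin and was preincubated with compound 10 min at room temperature.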

[2] = Primary qHTS for inhibitors of nuclear receptor binding SET domain protein 2 (NSD2) in an isogenic RCH-ACV NSD2 p.E1099K mutant (9B) (AID 1645876); also: nearly all actives have a fitted effect of over 70% in size
[3] = Primary qHTS for inhibitors of nuclear receptor binding SET domain protein 2 (NSD2) in an RCH-ACV wild type WT cells (2C) (AID 1645877); also: nearly all actives have a fitted effect of over 70% in size
Potency is read from the fitted curve at half-maximal effect.

Chain of Cytochrome P450 2C9 (Homo sapiens) (P11712 whole entry, looked up): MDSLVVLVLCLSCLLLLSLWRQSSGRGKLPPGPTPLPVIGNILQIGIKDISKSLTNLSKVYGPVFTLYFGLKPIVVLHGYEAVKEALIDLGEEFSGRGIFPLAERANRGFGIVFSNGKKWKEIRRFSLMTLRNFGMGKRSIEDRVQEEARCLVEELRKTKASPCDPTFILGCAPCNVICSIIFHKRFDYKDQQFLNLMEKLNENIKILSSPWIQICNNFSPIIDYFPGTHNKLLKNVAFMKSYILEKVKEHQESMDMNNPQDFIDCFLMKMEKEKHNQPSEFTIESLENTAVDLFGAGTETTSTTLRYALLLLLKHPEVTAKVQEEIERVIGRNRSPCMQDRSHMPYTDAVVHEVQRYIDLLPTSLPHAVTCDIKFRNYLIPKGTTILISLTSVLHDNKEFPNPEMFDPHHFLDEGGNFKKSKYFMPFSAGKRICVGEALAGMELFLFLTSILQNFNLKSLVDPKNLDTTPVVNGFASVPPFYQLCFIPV

Cc1c(NC(=O)c2cc3c(s2)CCCC3)cccc1-c1cn(C)c(=O)c(Nc2ccc(C3C(=O)N(C)CCN3C)cc2)n1 (stereo not given)
Potency [1]: 1.2 µM (active) | Potency [2]: 12.9 µM (active)

C=CC(=O)Nc1cccc(Nc2nc(Nc3ccc(NC4CN(CCF)C4)cc3OC)ncc2C(F)(F)F)c1
Potency [1]: 0.268 µM (active) | Potency [2]: 4.59 µM (active) and 5.9 µM (active) | Potency [3]: 4.09 µM (active) and 6.61 µM (active)

C=C(C)[C@@H]1CC=C(COC(=O)NC(=O)c2ncn3c(=O)n(C)nnc23)CC1
Potency [1]: inactive | Potency [2]: inactive

CC(C)OC(=O)N1CCC(Oc2ncnc3c2cnn3-c2ccc(S(C)(=O)=O)cc2F)CC1
Potency [1]: 3.79 µM (active) | Potency [2]: inactive | Potency [3]: inactive

OC(CC1c2ccccc2-c2cncn21)C1CCCCC1 (stereo not given)
Potency [1]: 2.68 µM (active) | Potency [2]: 23 µM (active)

Cc1noc(C)c1-c1cc(O)cc(C(O)c2ccccc2)c1 (stereo not given)
Potency [1]: 0.849 µM (active) | Potency [2]: 0.916 µM (active) | Potency [3]: 1.03 µM (active)

CCCCc1c(-c2ccc(OC)cc2)[nH]c2nccnc12
Potency [1]: inactive | Potency [2]: 3.65 µM (active)

CCN(CC)C(=O)C(c1ccccc1)N1CCN(c2ccc(NC(=O)c3ccccc3-c3cccnc3)cc2F)CC1 (stereo not given)
Potency [1]: 9.52 µM (active) | Potency [2]: inactive | Potency [3]: inactive

CC(C)[C@@H](c1ccc(C(F)(F)F)cc1CN(Cc1cc(C(F)(F)F)cc(C(F)(F)F)c1)c1nnn(C)n1)N1CCC(C(=O)O)CC1
Potency [1]: 15.1 µM (active) | Potency [2]: 25.8 µM (active)

CCCCC1CCC(c2nc(-c3ccncc3)no2)CC1 (stereo not given)
Potency [1]: 5.35 µM (active) | Potency [2]: inactive | Potency [3]: inactive

— PubChem BioAssay (NCATS)
